# Experimental data from the supplement of paper PMC8728848.
# The full list was thinned out, with the strongest signals kept by preference.
# B1: LlpB (Pseudomonas fluorescens) (protein)
# chain: MGSSHHHHHHSSGLVPRGSHMASSGFRIILFNSANNGTAILPPRNCLVAGQYLESPSKRYKLILEADGNLRLYDNGVPIWVADSSVPYTYVDNRPNTNLVTCFYMQGSAFLVDRVGSRTWATIGDWIDGAADRAYLQVQDDGNVVVVDGVPRWARFGFTPAALPNRGVFYPDHGTGPLPSFPVWSWTF
# Key:
# Assay in all cases: glycan array binding signal (z-score within array); higher = stronger binding
# Details in all cases: glycan notation: IUPAC condensed, linker removed
# [1] = molecular target: Fuc(a1-2)Gal
# How it was run: (§1)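 The Consortium for Functional Glycomics database supplied 3228 glycan arrays, of which those lacking an available protein sequence were dropped. The binding signal, a within-array Z-score, was averaged across arrays of the same protein sequence and across linkers. Negative scores can be read as non-binding.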
# [2] = molecular target: Fuc(a1-2)Gal(b1-3)GalNAc
# How it was run: as §1
# [3] = molecular target: Fuc(a1-2)Gal(b1-3)GlcNAc(b1-2)Man(a1-3)[Fuc(a1-2)Gal(b1-3)GlcNAc(b1-2)Man(a1-6)]Man(b1-4)GlcNAc(b1-4)[Fuc(a1-6)]GlcNAc
# How it was run: as §1
# [4] = molecular target: Fuc(a1-2)Gal(b1-4)GlcNAc(b1-3)Gal(b1-4)GlcNAc(b1-3)Gal(b1-4)GlcNAc
# How it was run: as §1
# [5] = molecular target: Fuc(a1-2)Gal(b1-4)GlcNAc(b1-3)[Fuc(a1-3)[Gal(b1-4)]GlcNAc(b1-6)]Gal(b1-4)Glc
# How it was run: as §1
# [6] = molecular target: Fuc(a1-2)Gal(b1-4)[Fuc(a1-3)]GlcNAc(b1-3)[Neu5Ac(a2-6)Gal(b1-4)GlcNAc(b1-6)]Gal(b1-4)Glc
# How it was run: as §1
# [7] = molecular target: Fuc(a1-2)[GalNAc(a1-3)]Gal(b1-4)Glc
# How it was run: as §1
# [8] = molecular target: Fuc(a1-3)[Gal(b1-4)]GlcNAc(b1-3)Gal(b1-4)[Fuc(a1-3)]GlcNAc
# How it was run: as §1
# [9] = molecular target: Gal(a1-3)Gal(b1-3)GlcNAc(b1-2)Man
# How it was run: as §1
# [10] = molecular target: Gal(b1-3)GlcNAc
# How it was run: as §1
# [11] = molecular target: Gal(b1-3)GlcNAc(b1-3)Gal(b1-4)GlcNAc
# How it was run: as §1
# [12] = molecular target: Gal(b1-3)GlcNAc(b1-3)Gal(b1-4)[Fuc(a1-3)]GlcNAc
# How it was run: as §1
# [13] = molecular target: Gal(b1-4)GlcNAc(b1-2)Man
# How it was run: as §1
# [14] = molecular target: Gal(b1-4)GlcNAc(b1-2)Man(a1-3)[Man(a1-6)]Man(b1-4)GlcNAc(b1-4)GlcNAc
# How it was run: as §1
# [15] = molecular target: Gal(b1-4)GlcNAc(b1-2)Man(a1-6)Man(b1-4)GlcNAc(b1-4)GlcNAc
# How it was run: as §1
# [16] = molecular target: Gal(b1-4)GlcNAc(b1-3)Gal(b1-3)GalNAc
# How it was run: as §1
# [17] = molecular target: Gal(b1-4)GlcNAc(b1-3)Gal(b1-4)GlcNAc(b1-3)Gal(b1-4)GlcNAc(b1-2)Man(a1-3)[Gal(b1-4)GlcNAc(b1-3)Gal(b1-4)GlcNAc(b1-3)Gal(b1-4)GlcNAc(b1-2)Man(a1-6)]Man(b1-4)GlcNAc(b1-4)[Fuc(a1-6)]GlcNAc
# How it was run: as §1
# [18] = molecular target: Gal3S(b1-4)[Fuc(a1-3)]GlcNAc
# How it was run: as §1
# [19] = molecular target: Gal6S(b1-4)Glc
# How it was run: as §1
# [20] = molecular target: GlcA3S(b1-3)Gal(b1-4)GlcNAc(b1-3)Gal(b1-4)Glc
# How it was run: as §1
# [21] = molecular target: GlcNAc(b1-2)Man(a1-3)[GlcNAc(b1-4)][GlcNAc(b1-2)Man(a1-6)]Man(b1-4)GlcNAc(b1-4)[Fuc(a1-6)]GlcNAc
# How it was run: as §1
# [22] = molecular target: GlcNAc(b1-2)[GlcNAc(b1-4)]Man(a1-3)[GlcNAc(b1-4)][GlcNAc(b1-2)[GlcNAc(b1-6)]Man(a1-6)]Man(b1-4)GlcNAc(b1-4)[Fuc(a1-6)]GlcNAc
# How it was run: as §1
# [23] = molecular target: GlcNAc(b1-2)[GlcNAc(b1-6)]Man(a1-6)[GlcNAc(b1-2)Man(a1-3)]Man(b1-4)GlcNAc(b1-4)GlcNAc
# How it was run: as §1
# [24] = molecular target: GlcNAc(b1-3)Gal(b1-4)Glc
# How it was run: as §1
# [25] = molecular target: GlcNAc(b1-3)Gal(b1-4)GlcNAc(b1-3)Gal(b1-4)GlcNAc(b1-2)[GlcNAc(b1-3)Gal(b1-4)GlcNAc(b1-3)Gal(b1-4)GlcNAc(b1-6)]Man(a1-6)[GlcNAc(b1-3)Gal(b1-4)GlcNAc(b1-3)Gal(b1-4)GlcNAc(b1-2)Man(a1-3)]Man(b1-4)GlcNAc(b1-4)[Fuc(a1-6)]GlcNAc
# How it was run: as §1
# [26] = molecular target: GlcNAc(b1-3)Gal(b1-4)GlcNAc(b1-6)[Gal(b1-3)]GalNAc
# How it was run: as §1
# [27] = molecular target: GlcNAc(b1-3)Gal(b1-4)GlcNAc(b1-6)[GlcNAc(b1-3)]Gal(b1-4)GlcNAc
# How it was run: as §1
# [28] = molecular target: GlcNAc(b1-3)Man
# How it was run: as §1
# [29] = molecular target: GlcNAc(b1-3)[GlcNAc(b1-6)]Gal(b1-4)GlcNAc
# How it was run: as §1
# [30] = molecular target: Kdn(a2-3)Gal(b1-4)Glc
# How it was run: as §1
# [31] = molecular target: MurNAc(b1-4)GlcNAc
# How it was run: as §1
# [32] = molecular target: Neu5Ac(a2-3)Gal(b1-3)GalNAc(b1-4)[Neu5Ac(a2-3)]Gal(b1-4)Glc
# How it was run: as §1
# [33] = molecular target: Neu5Ac(a2-3)Gal(b1-3)GalNAc(b1-4)[Neu5Ac(a2-8)Neu5Ac(a2-3)]Gal(b1-4)Glc
# How it was run: as §1
# [34] = molecular target: Neu5Ac(a2-3)Gal(b1-3)GlcNAc(b1-2)Man
# How it was run: as §1
# [35] = molecular target: Neu5Ac(a2-3)Gal(b1-3)[Fuc(a1-4)]GlcNAc
# How it was run: as §1
# [36] = molecular target: Neu5Ac(a2-3)Gal(b1-4)Glc
# How it was run: as §1
# [37] = molecular target: Neu5Ac(a2-3)Gal(b1-4)GlcNAc(b1-2)Man(a1-3)[Neu5Ac(a2-3)Gal(b1-4)GlcNAc(b1-2)Man(a1-6)]Man(b1-4)GlcNAc(b1-4)[Fuc(a1-6)]GlcNAc
# How it was run: as §1
# [38] = molecular target: Neu5Ac(a2-3)Gal(b1-4)GlcNAc(b1-2)[Neu5Ac(a2-3)Gal(b1-4)GlcNAc(b1-4)]Man(a1-3)[GlcNAc(b1-4)][Neu5Ac(a2-3)Gal(b1-4)GlcNAc(b1-2)[Neu5Ac(a2-3)Gal(b1-4)GlcNAc(b1-6)]Man(a1-6)]Man(b1-4)GlcNAc(b1-4)GlcNAc
# How it was run: as §1
# [39] = molecular target: Neu5Ac(a2-3)Gal(b1-4)GlcNAc(b1-2)[Neu5Ac(a2-3)Gal(b1-4)GlcNAc(b1-6)]Man(a1-6)[Neu5Ac(a2-3)Gal(b1-4)GlcNAc(b1-2)Man(a1-3)][GlcNAc(b1-4)]Man(b1-4)GlcNAc(b1-4)GlcNAc
# How it was run: as §1
# [40] = molecular target: Neu5Ac(a2-3)Gal(b1-4)GlcNAc(b1-3)Gal(b1-4)GlcNAc(b1-3)[Neu5Ac(a2-3)Gal(b1-4)GlcNAc(b1-3)Gal(b1-4)GlcNAc(b1-6)]GalNAc
# How it was run: as §1
# [41] = molecular target: Neu5Ac(a2-3)Gal(b1-4)GlcNAc(b1-3)GalNAc
# How it was run: as §1
# [42] = molecular target: Neu5Ac(a2-3)Gal(b1-4)GlcNAc(b1-3)[Neu5Ac(a2-3)Gal(b1-4)GlcNAc(b1-6)]GalNAc
# How it was run: as §1
# [43] = molecular target: Neu5Ac(a2-3)Gal(b1-4)[Fuc(a1-3)]GlcNAc(b1-3)GalNAc
# How it was run: as §1
# [44] = molecular target: Neu5Ac(a2-6)Gal(b1-4)GlcNAc(b1-2)Man(a1-3)[Man(a1-6)]Man(b1-4)GlcNAc(b1-4)GlcNAc
# How it was run: as §1
# [45] = molecular target: Neu5Ac(a2-6)Gal(b1-4)GlcNAc(b1-2)Man(a1-3)[Neu5Ac(a2-6)Gal(b1-4)GlcNAc(b1-2)Man(a1-6)]Man(b1-4)GlcNAc(b1-4)[Fuc(a1-6)]GlcNAc
# How it was run: as §1
# [46] = molecular target: Neu5Ac(a2-6)Gal(b1-4)GlcNAc(b1-3)Gal(b1-4)GlcNAc(b1-2)Man(a1-3)[Neu5Ac(a2-6)Gal(b1-4)GlcNAc(b1-3)Gal(b1-4)GlcNAc(b1-2)Man(a1-6)]GalNAc
# How it was run: as §1
# [47] = molecular target: Neu5Ac(a2-6)Gal(b1-4)GlcNAc(b1-3)Gal(b1-4)GlcNAc(b1-3)GalNAc
# How it was run: as §1
# [48] = molecular target: Neu5Ac(a2-6)GalNAc(b1-4)GlcNAc
# How it was run: as §1
# [49] = molecular target: Neu5Ac(a2-6)GlcNAc(b1-4)GlcNAc(b1-4)GlcNAc
# How it was run: as §1
# [50] = molecular target: Neu5Ac(a2-8)Neu5Ac(a2-3)Gal(b1-3)GalNAc(b1-4)[Neu5Ac(a2-3)]Gal(b1-4)Glc
# How it was run: as §1
# [51] = molecular target: Neu5Ac(a2-8)Neu5Ac(a2-3)Gal(b1-4)GlcNAc
# How it was run: as §1
# [52] = molecular target: Neu5Ac(a2-8)Neu5Ac(a2-3)[Gal(b1-3)GalNAc(b1-4)]Gal(b1-4)Glc
# How it was run: as §1
# [53] = molecular target: Neu5Ac9Ac(a2-3)Gal(b1-3)GlcNAc
# How it was run: as §1
# [54] = molecular target: Neu5Gc(a2-3)Gal(b1-4)Glc
# How it was run: as §1
binder,measurement,setting,value
B1,glycan array binding signal (z-score),[1],-0.044
same,glycan array binding signal (z-score),[2],-0.631
same,glycan array binding signal (z-score),[3],-0.114
same,glycan array binding signal (z-score),[4],2.58
same,glycan array binding signal (z-score),[5],-0.33
same,glycan array binding signal (z-score),[6],0.032
same,glycan array binding signal (z-score),[7],-0.54
same,glycan array binding signal (z-score),[8],1.4
same,glycan array binding signal (z-score),[9],0.466
same,glycan array binding signal (z-score),[10],0.344
same,glycan array binding signal (z-score),[11],0.129
same,glycan array binding signal (z-score),[12],0.523
same,glycan array binding signal (z-score),[13],3.72
same,glycan array binding signal (z-score),[14],0.362
same,glycan array binding signal (z-score),[15],-0.158
same,glycan array binding signal (z-score),[16],-0.092
same,glycan array binding signal (z-score),[17],2.11
same,glycan array binding signal (z-score),[18],-1.03
same,glycan array binding signal (z-score),[19],-1.15
same,glycan array binding signal (z-score),[20],-1.73
same,glycan array binding signal (z-score),[21],1.22
same,glycan array binding signal (z-score),[22],-0.095
same,glycan array binding signal (z-score),[23],0.893
same,glycan array binding signal (z-score),[24],-0.719
same,glycan array binding signal (z-score),[25],0.375
same,glycan array binding signal (z-score),[26],1.38
same,glycan array binding signal (z-score),[27],-0.837
same,glycan array binding signal (z-score),[28],0.669
same,glycan array binding signal (z-score),[29],-0.461
same,glycan array binding signal (z-score),[30],3.03
same,glycan array binding signal (z-score),[31],2.54
same,glycan array binding signal (z-score),[32],2.9
same,glycan array binding signal (z-score),[33],-1.93
same,glycan array binding signal (z-score),[34],2.63
same,glycan array binding signal (z-score),[35],2.3
same,glycan array binding signal (z-score),[36],2.98
same,glycan array binding signal (z-score),[37],-0.332
same,glycan array binding signal (z-score),[38],1.21
same,glycan array binding signal (z-score),[39],-0.505
same,glycan array binding signal (z-score),[40],-0.12
same,glycan array binding signal (z-score),[41],-0.794
same,glycan array binding signal (z-score),[42],-0.411
same,glycan array binding signal (z-score),[43],0.993
same,glycan array binding signal (z-score),[44],2.88
same,glycan array binding signal (z-score),[45],3.58
same,glycan array binding signal (z-score),[46],2.6
same,glycan array binding signal (z-score),[47],-0.312
same,glycan array binding signal (z-score),[48],-0.182
same,glycan array binding signal (z-score),[49],2.47
same,glycan array binding signal (z-score),[50],2.81
same,glycan array binding signal (z-score),[51],-1.02
same,glycan array binding signal (z-score),[52],-1.03
same,glycan array binding signal (z-score),[53],-0.008
same,glycan array binding signal (z-score),[54],0.956
